# The whole screen tested about 310,000 compounds, of which about 14,000 (4.5%) showed an effect of 50% or more. The effect is printed as a negative number. Shown is part of a subset that was picked to be rich in strong results.
# Target: human ether-à-go-go-related gene (hERG) potassium channel (human, UniProt Q12809)
# Test: primary screen, population patch clamp on CHO cells stably expressing hERG; higher = less effect of the substance
# 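Also: peak tail current of the secondary pulse compared with the same well before compound.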
# human ether-à-go-go-related gene (hERG) potassium channel, sequence (Q12809 whole entry, looked up): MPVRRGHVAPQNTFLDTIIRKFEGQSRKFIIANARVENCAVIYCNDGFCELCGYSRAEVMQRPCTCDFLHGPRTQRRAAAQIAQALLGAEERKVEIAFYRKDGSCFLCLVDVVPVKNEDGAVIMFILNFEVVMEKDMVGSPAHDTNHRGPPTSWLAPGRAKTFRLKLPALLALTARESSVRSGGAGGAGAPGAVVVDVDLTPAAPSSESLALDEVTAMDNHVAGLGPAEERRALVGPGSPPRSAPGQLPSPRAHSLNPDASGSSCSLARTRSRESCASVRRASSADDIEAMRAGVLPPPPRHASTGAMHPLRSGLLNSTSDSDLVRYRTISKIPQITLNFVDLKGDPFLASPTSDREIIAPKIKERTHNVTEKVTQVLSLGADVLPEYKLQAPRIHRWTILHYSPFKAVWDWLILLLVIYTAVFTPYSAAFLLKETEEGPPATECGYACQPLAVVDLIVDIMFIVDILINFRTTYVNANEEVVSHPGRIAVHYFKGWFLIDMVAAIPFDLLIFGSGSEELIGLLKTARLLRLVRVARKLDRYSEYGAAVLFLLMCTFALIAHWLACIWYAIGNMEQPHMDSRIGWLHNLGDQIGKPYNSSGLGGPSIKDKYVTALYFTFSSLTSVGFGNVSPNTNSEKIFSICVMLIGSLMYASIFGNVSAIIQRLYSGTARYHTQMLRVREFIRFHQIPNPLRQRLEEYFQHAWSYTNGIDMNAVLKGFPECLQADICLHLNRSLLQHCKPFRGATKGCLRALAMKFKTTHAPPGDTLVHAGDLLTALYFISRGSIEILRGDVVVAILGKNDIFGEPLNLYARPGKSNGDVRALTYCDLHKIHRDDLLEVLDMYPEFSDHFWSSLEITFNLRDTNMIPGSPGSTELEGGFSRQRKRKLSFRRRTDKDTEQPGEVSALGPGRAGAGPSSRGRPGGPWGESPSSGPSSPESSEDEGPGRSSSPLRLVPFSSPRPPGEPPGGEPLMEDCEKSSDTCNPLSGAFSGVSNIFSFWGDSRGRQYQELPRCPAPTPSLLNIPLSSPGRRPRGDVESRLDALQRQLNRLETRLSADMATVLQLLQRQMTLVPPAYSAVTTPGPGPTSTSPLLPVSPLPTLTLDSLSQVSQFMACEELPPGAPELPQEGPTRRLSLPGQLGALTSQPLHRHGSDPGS
row,Structure (SMILES),"hERG current change (%, negative = inhibition) at 10uM"
1,COc1ccc(C(C(=O)NCc2ccc(F)cc2)N(Cc2cccnc2)C(=O)c2snc(C(N)=O)c2N)cc1 (centres unmarked),-62%
2,CCC(=O)c1ccc(OCC(O)CN2CCOCC2)cc1 (centres unmarked),7.44%
3,CCOc1ccc(N2C(=O)CC(Cc3ccc(Br)cc3)C2=O)cc1 (centres unmarked),5.77%
4,O=S(=O)(Nc1ccc(Cc2ccncc2)cc1)c1ccc(Cl)c(Cl)c1,-53.4%
5,COc1ccc(CCNC(=O)Cn2nnc(-c3cccs3)n2)cc1OC,-7.76%
6,Cc1cc(C)cc(NC(=O)CCCN2C(=O)C(c3ccccc3)Oc3cccnc32)c1 (centres unmarked),-1.03%
7,Cc1cc(N2C(=O)CC(N3CCN(c4ccc(C(=O)c5cccs5)cc4)CC3)C2=O)no1 (centres unmarked),-37.3%
8,Cc1cccc(C(=O)Nc2ccccc2SCC(=O)Nc2ccc(C)c(Cl)c2)c1,28.5%
9,Cc1ccc(S(=O)(=O)N(C)C)cc1NC(=S)N(CCC#N)Cc1cccnc1,-10.3%
10,CC1=NNC(=O)C1CC(=O)N/N=C/c1ccc(C)o1 (centres unmarked),10.7%
11,O=C(CC12CC3CC(CC(C3)C1)C2)Nc1cccc2ncccc12,-23%
12,CCc1c(C)nc2cc(-c3cc(OC)cc(OC)c3)nn2c1N1CCN(CCN2CCOCC2)CC1,-33.5%
13,CCOC(=O)c1ccccc1NC(=S)N1CC(C)CC(C)C1 (centres unmarked),-7.45%
14,COC(=O)c1ccc2c(=O)n(Cc3ccc4c(c3)OCO4)c(=S)[nH]c2c1,16.3%
15,O=C(O)Cc1ccc(NC(=O)c2ccc3c(c2)C(=O)N(CC2CCCO2)C3=O)cc1 (centres unmarked),12.6%
16,CCOC(=O)CC(=O)Nc1ccsc1C(N)=O,15.9%
17,COc1cc(CNCCN2CCOCC2)ccc1OCc1c(Cl)cccc1Cl.Cl,-50.6%
18,O=C(/C=C/c1ccccc1)N/C(=C/c1ccccc1)C(=O)N1CCCCC1,-58.7%
19,Cc1cccc(C(=O)N2CCCC(Nc3ccc(C(C)C)cc3)C2)n1 (centres unmarked),0.95%
20,COC(=O)c1ccc(N2CCN(C)CC2)c([N+](=O)[O-])c1,-63.4%
21,CCN(CC(=O)Nc1c(F)cccc1F)C(=O)c1ccc(C2SCCS2)cc1,0.0972%
22,COc1ccc(CNC(=O)C(C)N2CCN(S(=O)(=O)c3ccccc3F)CC2)cc1 (centres unmarked),-15.9%
23,CSc1ccccc1OCc1cc(C(=O)N2CCN(C)C(c3ccccc3)C2)no1 (centres unmarked),-5.98%
24,CN1C(=O)CSC1=NCC12CC3CC(CC(C3)C1)C2,-19.6%

row,Structure (SMILES),"hERG current change (%, negative = inhibition) at 10uM"
1,O=C(c1ccccc1Br)N1CCN(c2ccc([N+](=O)[O-])c(N3CCOCC3)c2)CC1,-11.5%
2,Cc1ccc(NC(=O)N2CCc3ccccc3C2)cc1C,15.2%
3,Cc1ccccc1N1CCN(C2CCCN(C(=O)c3cnsn3)C2)CC1 (centres unmarked),-58.2%
4,CN1CCN(c2nc(-c3ccccc3)c3cc(Cl)ccc3n2)CC1,-48.1%
5,CCn1cc(/C=N\NC(=O)Cc2ccc(Cl)cc2)cn1,-12%
6,CC(=O)c1c(C)[nH]c(C(=O)OCc2ccccc2)c1C,-3.71%
7,O=C1c2ccccc2C(=O)N1CCCc1cn(C[C@H]2CC[C@@H]([C@@H]3CC[C@H](Cn4cc(CCCN5C(=O)c6ccccc6C5=O)nn4)O3)O2)nn1,-23.8%
8,O=c1[nH]c(=O)n(Cc2ccccc2)c(O)c1C=NCCCn1ccnc1,1.23%
9,COc1cc(OC)c(OC)cc1CNC(=O)c1ccc(S(=O)(=O)N2CC(C)OC(C)C2)cc1 (centres unmarked),-11%
10,O=C(Nc1ccnn1C1CCN(C/C=C/c2ccccc2)CC1)c1ccccc1,-73.7%
11,CCOC(=O)C1(Cc2ccccc2)CCN(Cc2cc(OC)c3c(c2)OCO3)CC1,-60.7%
12,O=C(NNc1cccc(Cl)n1)C(F)(F)F,17.2%
13,O=C(CCCCCN1C(=O)c2ccccc2C1=O)Nc1ccc(S(=O)(=O)N2CCCCC2)cc1,-46.6%
14,Cc1ccc2c(CN3CCN(Cc4ccccc4)CC3)cc(=O)oc2c1,-78.9%
15,Cc1cc(Cl)ccc1NC(=O)CN1CCN(C(=O)c2ccco2)CC1,-73.6%
16,Cc1cccc(N2CCN(CC(O)COc3ccccc3Cl)CC2)c1 (centres unmarked),-56%
17,O=C1CCC(=O)N1OCCCOc1ccccc1,-2.09%
18,Cc1ccc(CN(C(=O)c2ccco2)C(C(=O)NC2CCCC2)c2cccnc2)cc1 (centres unmarked),-1.98%
19,COc1ccc(OC)c(NS(=O)(=O)c2ccc(NC(=O)c3ccc(NS(C)(=O)=O)cc3)cc2)c1,14.2%
20,CSCCCN1CCCC(CO)(Cc2ccccc2F)C1 (centres unmarked),-38.3%
21,O=C(NCC1CCCO1)c1cccs1 (centres unmarked),4.89%
22,Cc1ccc2c(c1)C1CN(C)CCC1N2C(=O)c1cccnc1Cl.Cl (centres unmarked),1.59%
23,Cc1cc(C(=O)CN2C(=O)NC3(CCCCC3)C2=O)c(C)n1C,-10.3%
24,CCC(=O)C1CCCN(C(=O)CCc2nnc(-c3ccc4c(c3)OCO4)o2)C1 (centres unmarked),-8.82%

row,Structure (SMILES),"hERG current change (%, negative = inhibition) at 10uM"
1,CCOC(=O)N1CCN(C(=O)COC(=O)COc2c(C)cc(C)cc2C)CC1,-9.8%
2,Cc1ccc2c(c1)C1CN(C)CCC1N2C(=O)Cc1cccs1.Cl (centres unmarked),-46.9%
3,O=C(Nc1ccc(S(=O)(=O)N2CCCCCC2)cc1)c1ccco1,-72.5%
4,C/C(CC(=O)Nc1cc(C)ccn1)=N\NC(=O)c1ccncc1,19.7%
5,CCOC(=O)N1CCN(C(=O)COC(=O)CSc2cc(C)c(Br)cc2C)CC1,-38.5%
6,O=C(Nc1ccc(OC(F)F)c(Cl)c1)c1cccc(OC(F)F)c1,-61.7%
7,COc1ccc(CN2CCn3ncc(C(=O)Nc4cccc(C)c4)c3C2=O)cc1,6.5%
8,C1CCC(n2nnnc2CN2CCCC2)CC1,-1.31%
9,Cc1ccc(Nc2c(-c3ccc(N4CCOCC4)cc3)nc3ncccn23)cc1C,7.71%
10,COc1ccc(CN(CC(=O)NCc2ccc(F)cc2)C(=O)c2csnn2)cc1,-58.5%
11,CN(CC(=O)Nc1c(Cl)cccc1Cl)C(=O)c1ccncc1,19.4%
12,COCCN1CCN(C(=O)c2cc(COc3cc(C)ccc3C)on2)CC1,1.06%
13,COc1ccc(C2=NN(C(=O)CN3CCCCC3)C(c3ccc(OC)cc3)C2)cc1 (centres unmarked),-40.1%
14,COc1ccc(C(=O)C2CCCN(C(=O)C3CCOCC3)C2)c(C)c1 (centres unmarked),27%
15,CC(C)C[C@@]12C(=O)N(c3cccc(Cl)c3)C(=O)N1[C@H](c1ccc(Cl)cc1)[C@@H]1C(=O)N(C3CCCCC3)C(=O)[C@@H]12,11.2%
16,CCCC(=O)NC(=S)Nc1cccc(NC(=O)c2ccccc2)c1,-1.54%
17,CCOCCCN1CN(Cc2ccco2)CNC1=S,7.86%
18,O=C(/C=C/c1ccccc1)N1CCN(Cc2nc3ccccc3c(=O)[nH]2)CC1,-64.7%
19,O=C(N/N=C/c1cccc(Br)c1)C1CC(=O)N(c2ccccc2)C1 (centres unmarked),7.68%
20,CCOC(=O)c1c(C)[nH]c(C(=O)COC(=O)C23CC4CC(CC(Cl)(C4)C2)C3)c1C,11.6%
21,CCCn1c(N2CCN(C)CC2)nc2c1c(=O)[nH]c(=O)n2C,-13.5%
22,c1ccc(C(c2ccccc2)N2CCN(c3ccc4ccccc4n3)CC2)cc1,-3.18%
23,Cc1cccc(C)c1NC(=O)CN1CCc2ccccc2C1,8.31%

# Source: PMC4336329 (PLoS ONE, 2015)
